Compounds without any hit were thinned out: in the full panel of roughly 83,000, 20% have a hit.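 Interpretation: 100, growth as untreated; towards 0, rising growth inhibition; 0, no net growth; 0 to -100, cell death. Compounds scoring below 10 were considered active.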 Values without a mark were called inactive. Calls of active or inactive are those of the source.
test system: NCI-H23 lung; test: NCI-60 one-dose screen, 48 h (100 = growth as untreated, 0 = no growth, -100 = all killed); conditions: 10 µM

Row | SMILES | growth
1 | Cc1ccc(C)c(COc2cc(NC(=O)c3ccc4c(c3)OCO4)ccc2N(C)S(C)(=O)=O)c1 | 9.96% (active)
2 | CCOC(=O)c1cc(C(=O)c2ccc(Cl)cc2)n2ccc(-c3cc[n+](CC(=O)c4ccc(OC)cc4)cc3)cc12 | 88.2%
3 | Clc1ccc(C2=NN=C3C(Cc4ccccc4)=Nc4ccccc4N3C2)cc1 | 90%
4 | O=C1c2ccccc2C(=O)c2c1ccc(C(Br)Br)c2[N+](=O)[O-] | 4.98% (active)
5 | COc1ccc(-c2nc(-c3nc4ccc(C)cc4[nH]3)cc3c2[nH]c2ccccc23)cc1 | 39%
6 | C(=N\Nc1ncnc2sc3c(c12)CCNC3)/c1cccc2ccccc12 | 98.9%
7 | CC(=O)N[C@H](C(=O)N[C@@H](CCCNC(=N)N)C(=O)N[C@@H](CCCCN)C(=O)N[C@@H](CCCNC(=N)N)C(=O)NC(C(=O)N[C@@H](CC(C)C)C(=O)N[C@@H](CCCNC(=N)N)C(=O)N[C@@]1(C)CCC/C=C\CCC[C@@](C)(C(=O)N[C@@H](CCCNC(=N)N)C(=O)N[C@@H](CCC(=O)O)C(=O)N[C@@H](CC(C)C)C(=O)N[C@H](C(=O)N[C@@H](CCC(=O)O)C(N)=O)C(C)C)NC(=O)[C@H](CCC(N)=O)NC(=O)[C@H](CC(C)C)NC(=O)[C@H](CC(C)C)NC1=O)[C@@H](C)O)C(C)C (stereo not given in full) | -34.6% (active)
8 | Cc1noc(C)c1CSc1ccccc1C(=O)N1CCN(c2cccc(C(F)(F)F)c2)CC1 | 67.9%
9 | C=CCn1c(SCC(=O)Nc2ccc(C(=O)/C=C/c3ccc(OC)cc3)cc2)nnc1-c1ccc(OC)c(OC)c1 | 89.3%
10 | CNC(=O)c1cc(Oc2ccc3c(c2)sc2nc(-c4ccc(N)cc4)cn23)ccn1 | 35%
11 | C/C(=N\O)c1ccc(NC(=O)CSc2nnc(-c3ccccc3)n2-c2ccccc2)cc1 | 76.6%
12 | CCN(CC)CCCC(C)Nc1c2ccc(Cl)cc2nc2ccc(OC)cc12 (stereo not given) | 44.7%
13 | CC[C@@H](C(=O)[C@@H](C)[C@@H](O)[C@H](C)[C@@H]1O[C@@H]([C@@H](CC)C(=O)N(CC)CC)CC[C@@H]1C)C1O[C@]2(C=CC(=O)[C@]3(CC[C@@](C)([C@H]4CC[C@](O)(CC)[C@H](C)O4)O3)O2)[C@H](C)C[C@@H]1C (stereo not given in full) | 20%
14 | O=S(=O)(Oc1ccc(-c2ccc3sccc3c2)cc1)c1ccccc1 | 89%
15 | COc1ccc(-c2cc(-c3ccc(Cl)cc3)nc(SCCCCCCC(=O)NO)n2)cc1OC | 42.7%
16 | CN1C(=O)C2(Nc3cc(Cl)ccc3S2)c2cc(Cl)ccc21 (stereo not given) | 82.7%
17 | Nc1ccc(/C=N/Nc2ccnc3c(O)cccc23)c2cccnc12 | 74.6%
18 | CN(C)CCOc1ccccc1NC1=C(Cl)C(=O)C(Nc2ccccc2OCCN(C)C)=C(Cl)C1=O | 64.1%
19 | CCn1c(SCCc2ccccc2)nnc1-c1nn(-c2ccc(Cl)cc2Cl)c(-c2ccc(Cl)cc2)c1C | 62.2%
20 | C=CCNCCN1C(=O)c2ccc3c4c(ccc(c24)C1=O)C(=O)N(CCNCC=C)C3=O | -36.4% (active)

Row | SMILES | growth
21 | COc1cc(C)ccc1Oc1nc(Nc2ccc(N3CCOCC3)cc2)ncc1NC(=O)Nc1cc(C(F)(F)F)cc(C(F)(F)F)c1 | 72%
22 | COc1cccc(CNc2cccc3cn[nH]c23)c1O | 94.9%
23 | NS(=O)(=O)Oc1ccc(NC(=O)C2CCCCCC2)cc1 | 97.4%
24 | COc1ccc(-c2n[nH]nc2-c2cc(OC)c3c(c2OC)OCO3)cc1 | 45.6%
25 | CCCN(CCC)C(=O)[C@H](CC)[C@@H]1CC[C@@H](C)[C@@H]([C@H](C)[C@@H](O)[C@@H](C)C(=O)[C@H](CC)C2O[C@]3(C=C[C@@H](O)[C@]4(CC[C@@](C)([C@H]5CC[C@](O)(CC)[C@H](C)O5)O4)O3)[C@H](C)C[C@@H]2C)O1 (stereo not given in full) | -9.41% (active)
26 | COc1cc(-c2nc3ccccc3o2)cc(CN2CCCCC2)c1O | 22.1%
27 | CC(=O)N[C@H](C(=O)N[C@@H](CCCNC(=N)N)C(=O)N[C@@H](CCCCN)C(=O)N[C@@H](CCCNC(=N)N)C(=O)N[C@]1(C)CCC/C=C\CCC[C@@](C)(C(=O)N[C@@H](CC(C)C)C(=O)N[C@@H](CC(C)C)C(=O)N[C@@H](CCC(N)=O)C(=O)N[C@@H](CCC(=O)O)C(=O)N[C@@H](CCCNC(=N)N)C(=O)N[C@@H](CCC(=O)O)C(=O)N[C@@H](CC(C)C)C(=O)N[C@H](C(=O)N[C@@H](CCC(=O)O)C(N)=O)C(C)C)NC(=O)[C@H](CCCNC(=N)N)NC(=O)[C@H](CC(C)C)NC1=O)C(C)C | 106%
28 | S=C(NCc1ccccc1)NCc1ccccc1 | 95%
29 | CC(C)c1ccc(C(C)C(=O)N(CC2=C(C(C)c3ccccn3)c3ccccc3C2)C(C)C)cc1 (stereo not given) | 26.3%
30 | COc1cc(/C=C2\CCCC3=C2NC(N)=NC3c2cc(OC)c(OC)c(OC)c2)cc(OC)c1OC (stereo not given) | 11.6%
31 | COc1ccc(-c2cc(-c3ccc(Cl)cc3)nc(SCCCC(=O)NO)n2)cc1 | 0.964% (active)
32 | CC(C)CCN(CCC(C)C)CC(=O)Nc1ccc(S(=O)(=O)c2ccc(NC(=O)CN(CCC(C)C)CCC(C)C)cc2)cc1 | 46.3%
33 | CN(C)CCCOc1ccccc1NC1=C(Cl)C(=O)C(Nc2ccccc2OCCCN(C)C)=C(Cl)C1=O | -48.5% (active)
34 | CC(C)(C)c1nn(-c2ccccc2)c2c1CC1(CN2Cc2ccc(Cl)cc2)C(=O)c2ccccc2C1=O | 80.8%
35 | N#CCc1csc(Cc2ccccc2)n1 | 97.2%
36 | COc1ccc(/C=C/c2nnc(/C=C/c3ccc(OC)c(OC)c3)o2)cc1OC | 25.4%
37 | NS(=O)(=O)c1ccc(Br)cc1 | 96%
38 | CCOC(=O)CC(S(=O)(=O)c1ccccc1)S(=O)(=O)c1ccccc1 | 98.3%
39 | Nc1nc(N)c(N)c(Nc2ccc(CCO)cc2)n1 | 98.3%
40 | CCN(CC)CCOc1ccc2c(c1O)C(=O)c1ccccc1C2=O | 82.4%

Reference: PubChem BioAssay (NCI)
